From PubChem BioAssay AID886 (National Center for Advancing Translational Sciences (NCATS), 2007)
Several values for one entry are separate records, joined by “and”; a condition that tells them apart may be missing. Equal entries are not always repeated. In all, about 73,000 compounds went through this assay and about 2,500 (3.4%) were called active. About 7% were inconclusive and are not listed. Calls come from the whole dose curve; as a rule, active = well fitted inhibition curve with a large enough effect; inconclusive = small, poorly fitted or top-dose-only effect; inactive = no such curve, though single readings can be large or run the other way. The full list was thinned out, with actives kept by preference.

Biological target: 3-hydroxyacyl-CoA dehydrogenase type-2 (Homo sapiens) (UniProt Q99714)
Sequence (Q99714 whole entry, looked up): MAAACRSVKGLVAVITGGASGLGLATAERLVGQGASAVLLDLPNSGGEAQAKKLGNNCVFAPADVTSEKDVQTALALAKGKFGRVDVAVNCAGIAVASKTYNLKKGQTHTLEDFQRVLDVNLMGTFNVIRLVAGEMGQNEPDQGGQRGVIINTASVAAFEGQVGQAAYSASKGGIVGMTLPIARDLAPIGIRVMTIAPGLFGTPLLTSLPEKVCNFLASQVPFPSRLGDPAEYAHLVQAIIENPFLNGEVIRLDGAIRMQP
Sequence (Q99714 whole entry, looked up): as above
Assay: qHTS Assay for Inhibitors of HADH2 (Hydroxyacyl-Coenzyme A Dehydrogenase, Type II); note: nearly all actives have a fitted effect of over 60% in size
Settings: recombinant HADH2, NADH fluorescence, beta-hydroxybutyryl-CoA; series mostly up to 57.1 µM; activity change, negative = inhibition: at the top concentration
Excerpt: Assay Overview: NIH Molecular Libraries Screening Centers Network [MLSCN] NIH Chemical Genomics Center [NCGC] Structural Genomics Consortium [SGC] Grant Number: None HADH2: Hydroxyacyl-Coenzyme A dehydrogenase, type II, was supplied by researchers at the Structural Genomics Consortium, Oxford University lab (PI Udo Oppermann). The mitochondrial enzyme 17-hydroxysteroid dehydrogenase type 10 (HSD17-10) previously classified as type II hydroxyacyl-CoA dehydrogenase (HADH2) catalyzes the NAD+ dependent oxidation of a variety of substrates including acyl-CoAs, androgens and neurosteroids as well as bile acids(Shafqat N, Marschall HU, Filling C, et al. Biochemical Journal. 2003;376(Pt 1):49-60). The role in neurodegeneration by binding to amyloid-peptide led to its identification (Oppermann UC, et al FEBS Letters. 1999;451(3):238-242 and Yan SD, et al. Nature. 1997;389(6652):689-695), and mutations in its gene appear to be causative for 2-methyl-3-hydroxybutyryl-CoA dehydrogenase deficiency (Ofman R, et al. American Journal of Human Genetics. 2003;72(5):1300-1307). The enzyme was produced by E.coli fermentation as His-tagged recombinant for the purpose of X-ray structure determination, and had been mass-spectrometry characterized. Inhibition of HADH2 activity was screened by utilizing beta-hydroxybutyryl coenzyme A as an electron donor and NAD+ as an electron acceptor/cofactor. An increase in the fluorescence intensity due to conversion of NAD+ to NADH was used to measure the enzyme activity.
Assay Protocol: Buffer: 100 mM Tris-HCl pH 9.0, containing 0.01 % Tween-20. Reagents/Controls: Buffer in columns 3 and 4 as negative control (no enzyme). Substrate/cofactor solution: 1 mM NAD+ and 90 uM beta-hydroxybutyryl coenzyme A (Sigma-Aldrich, St. Louis, MO) final concentrations dispensed throughout the plate. Enzyme: 20 nM HADH2 final concentration in columns 1, 2, 5-48. Column 1 is neutral (100% activity). Column 2 contained titration of apomorphine (Sigma-Aldrich, A 4393, PubChem CID 2215, top concentration 500 uM, then 1:2 dilution in duplicate) Assay Steps: Three uL of enzyme were dispensed to 1536-well Greiner black solid bottom plates. Compounds and controls (23 nL) were transferred via Kalypsys PinTool. The plates were incubated for 15 min at room temperature, and then 1 uL of substrate/cofactor solution was added to start the reaction. The plates were immediately transferred to and read every 30 seconds for 4 min on ViewLux High-throughput CCD imager (Perkin-Elmer) using 360 nm excitation and 450 nm emission fluorescence protocol. The fluorescence intensity difference between the last and the first time points was used to compute reaction progress.
% is set by controls: 0 for no effect and ±100 for the full control effect; potency is the fitted concentration of half-maximal effect.

Activity change, negative = inhibition, inactive:
Cc1nc2cnc(N3CCNCC3)nc2n(CCc2ccccc2)c1=O 8.83%
O=c1[nH]c(=O)c2nc3ccccc3nc2[nH]1 -14%
C[C@]1(C(=O)NCCc2c[nH]c3ccccc23)C=C[C@@H](Cc2ccccc2)N1C(=O)c1ccccc1 7.45%
COc1cccc(Cn2c(=O)c(CCc3ccccc3)nc3cnc(N(C)C)nc32)c1 9.43%
COc1ccccc1-c1nc(NCc2cccs2)c2ccccc2n1 -23.6%
CN(C)c1ncc2nc(-c3ccc(F)cc3)c(=O)n(Cc3ccc(F)cc3)c2n1 -1.36%
O=C(CN1C(=O)CCS(=O)(=O)c2ccccc21)NCc1ccc(F)cc1 -2.44%
O=C(Cn1ccc(=O)[nH]c1=O)Nc1ccc(C(=O)O)c(O)c1 -10.7% [at 11.4 µM]
c1ccc2[nH]c(NCCN3CCOCC3)nc2c1 -7.67%
Cc1cccc(NC(=O)CSc2nc3c(c(=O)[nH]2)CCC3)c1C 2.6%
COCC(=O)N1CCC2(CCCN(c3ccccc3)C2)CC1 0.963%
O=C(O)c1nccnc1C(=O)Nc1ccc(Br)cn1 -0.545%
O=C(c1ccco1)N1CCC2(CC1)CN(c1ncccn1)C2 2.51%
CC1CCN(C(=O)CSc2ccc3nnc(-c4cccc(F)c4)n3n2)CC1 1.29%
O=C(O)COc1c(Cl)cc(Cl)c2cccnc12 7.63% [at 11.4 µM]
COc1ccc(N)c(C)c1 -15.2%
Cc1cc2c(cc1C)NC1=C(N2)O[C@H](c2c[nH]c3ccc(COc4ccccc4)cc23)C1=O 0.634% [at 11.4 µM]
Cc1ccc(NC(=O)c2cccc(N(C)C)c2)cc1NC(=O)c1ccc(O)cc1 -1.28%
CCC[C@@H]1C[C@@]1(CCC)C(NS(=O)(=O)c1cccc2cccnc12)c1ccc(Cl)cc1 (stereo partly drawn) -3.66%
Cc1nc2cnc(N3CCN(C)CC3)nc2n(C[C@H]2CCCO2)c1=O 75.2%
CCCCCCc1ccc(O)cc1O -15.6%
COc1ccc(-n2c(=O)c(C)nc3cnc(N4CCOCC4)nc32)cc1 -4.99%
C=CC(=C)CCC=C(C)C 6.01%
COC(=O)C1=C(C)N(Cc2ccccc2)C2=C3C(=O)N(c4ccccc4)C(=O)C3[C@@](O)(C(=O)OC)C(=O)N2C1c1ccccc1 (stereo partly drawn) 10.1% [at 11.4 µM] and 2.48% [at 11.4 µM]
O=C(OCC(COC(=O)c1ccccc1)(COC(=O)c1ccccc1)COC(=O)c1ccccc1)c1ccccc1 0.505%
c1ccc(-n2nnnc2N2CCOCC2)cc1 5.51%
COC(=O)C1(C)C=CCN1C(=O)c1ccccc1 (stereo not drawn) 5.4%
C[C@H]1CC[C@H](C(=O)O)N[C@@H]1c1ccc(C#Cc2ccccc2)cc1 4.48% [at 11.4 µM]
CC/C=C/C/C=C/C/C=C/CCCCCCCC(=O)OCC -7.06%
COC(=O)c1ccc2c(=O)n(CC3CCCO3)c(=S)[nH]c2c1 (stereo not drawn) -4.1%
CCOCCCNC(=O)c1c[nH]c2cc(C)ccc2c1=O -1.39%
Cc1cc(C(=O)O)ccc1[N+](=O)[O-] -0.468%
O=C(O)c1ccc(Cl)c(S(=O)(=O)Nc2ccccc2Cl)c1 0.423%
COC(=O)NC(c1ccccc1)[C@]1(C(C)=O)CCCC1=O (stereo partly drawn) 4.66% [at 11.4 µM]
C[C@@H](c1ccccc1)N1C(=O)[C@H]2[C@H]3[C@H](O)[C@H](O)C/C(=N/OC[C@@H](O)COCc4ccco4)[C@@H]3CC[C@@H]2C1=O 7.28% [at 11.4 µM]
O=C1CC(c2cccc(Br)c2)C2=C(CCCC2=O)N1 (stereo not drawn) 1.13%
COc1ccccc1C(=O)n1nc(-c2ccccc2)nc1N 0.521%

Potency, inactive:
O=c1[nH]c(-c2cccs2)nc2ccccc12
CNc1cc(-c2c(C)noc2C)ncn1
COC(=O)c1ccc(C(NC(=O)OCc2ccccc2)/C(C)=C/[C@@H](C)C(=O)NCc2cc(C)on2)cc1 (stereo partly drawn)

Potency, active:
CCN1C(=O)/C(=C2/Sc3ccccc3N2CCCS(=O)(=O)O)SC1=S 20 µM
C[C@@H]1O[C@@H](O[C@@H]2[C@@H](O)[C@H](OCCc3ccc(O)c(O)c3)O[C@H](CO[C@@H]3O[C@H](CO)[C@@H](O)[C@H](O)[C@H]3O)[C@H]2OC(=O)/C=C/c2ccc(O)c(O)c2)[C@H](O)[C@H](O)[C@H]1O 0.1 µM
COc1ccc(CC(=O)Nc2ccc(-c3nnc(-c4ccc(C)cc4)o3)cc2)cc1 0.251 µM
COC(=O)C(C)Sc1ccc2nnc(-c3cccc(F)c3)n2n1 (stereo not drawn) 12.6 µM
COc1ccc(C(=O)n2nc(-c3ccc(C)cc3)nc2N)cc1OC 31.6 µM
Oc1c(CN2CCOCC2)ccc(CN2CCOCC2)c1O 0.316 µM
CCc1c(C)nc2cc(-c3cccs3)[nH]n2c1=O 39.8 µM
Cc1cccn2c(=O)c3cc(C#N)c(=O)n(CCCN4CCOCC4)c3nc12 31.6 µM
